This note sets out measurements from PubChem BioAssay (NCI).

This is part of a sample that, as a whole, favours compounds with a hit. Of some 79,000 tested, about 15% had one in any assay. The source made the active and inactive calls. No stated cut-off is given here; in the data, active means growth inhibition above about 70%; inactive means the rest.

The nature of test [1]: NCI Yeast Anticancer Drug Screen. Data for the rad50 strain (AID 155).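 Further: 0% = growth of vehicle-only cultures of the same strain.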 The settings on record: S. cerevisiae rad50 strain growth inhibition; at 50.0 µM; stronger effect = higher value. The gist of the method: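 A DNA repair-deficient yeast mutant serves as the test organism; compound-induced growth inhibition is calculated against vehicle-treated cells.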
Test [2] is described as follows: NCI Yeast Anticancer Drug Screen. Data for the mec2-1 strain (AID 157). The settings on record: S. cerevisiae mec2-1 strain, at 50.0 µM, stronger effect = higher value. A digest of the protocol: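 Mutant yeast (mec2-1) grown with compound; growth inhibition relative to vehicle control reported.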
A short description of test [3]: NCI Yeast Anticancer Drug Screen. Data for the sgs1 mgt1 strain (AID 161).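 Further: 0% = growth of cultures given vehicle only.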 The settings on record: S. cerevisiae sgs1 mgt1 strain, at 50.0 µM, stronger effect = higher value. The gist of the method: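 Yeast cells carrying a defined DNA-repair defect were exposed to test compounds. Growth inhibition was measured relative to vehicle-treated controls.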
The nature of test [4]: NCI Yeast Anticancer Drug Screen. Data for the cln2 rad14 strain (AID 165).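 Further: 0% = growth equal to vehicle treated cultures.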 The note with it: S. cerevisiae cln2 rad14 strain, at 50.0 µM, stronger effect = higher value. The gist of the method: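 Readout is yeast growth inhibition versus vehicle-treated controls, using a strain with cln2 and rad14 alterations exposed to compound.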
Test [5] in a line: NCI Yeast Anticancer Drug Screen. Data for the bub3 strain (AID 167). The settings on record: S. cerevisiae bub3 mutant strain, at 50.0 µM, stronger effect = higher value. A digest of the protocol:
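Inhibition values come from growth of compound-treated mutant yeast normalised to vehicle-treated controls.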

The nature of test [6]: NCI Yeast Anticancer Drug Screen. Data for the mlh1 rad18 strain (AID 175). The note with it: S. cerevisiae mlh1 rad18 strain growth inhibition; at 50.0 µM; stronger effect = higher value. The gist of the method: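 Genetically defined yeast (DNA repair-deficient) exposed to compounds; growth inhibition determined relative to vehicle.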

Regarding `N=C1N=C(N)CS1`, the growth inhibition is 2.6% (inactive) in test [1]; -10% (inactive) in test [2]; 3.8% (inactive) in test [3]; 12.4% (inactive) in test [4]; 25.9% (inactive) in test [5]; 3.85% (inactive) in test [6].
Turning to `CCOC(=O)COc1cc(-c2ccccc2)nc2cc(F)ccc12`, the growth inhibition in test [1] is 10.5% (inactive); in test [2], 7.95% (inactive); in test [3] it was 0.25% (inactive); in test [4] it was -18.4% (inactive); in test [5] it was -4.1% (inactive); in test [6] it was -25.9% (inactive).
Take `O=C1c2ccccc2-c2c1c1ccccc1c(=O)n2CCO`: the growth inhibition in test [1] was 76.8% (active); in test [2], 43.7% (inactive); in test [3], 60.4% (inactive); in test [4], 60.6% (inactive); in test [5], 51.9% (inactive); in test [6], 62.8% (inactive).
Regarding `CCCCC1C(=O)N(c2ccc(S(=O)(=O)Nc3ccccn3)cc2)N(c2ccc(O)c(C(=O)O)c2)C1=O` (centres undefined), the growth inhibition is 21.8% (inactive) in test [1]; 23.7% (inactive) in test [2]; 6.7% (inactive) in test [3]; 23.2% (inactive) in test [4]; 34.6% (inactive) in test [5]; 8.85% (inactive) in test [6].
Turning to `CCN(CC)C(=O)c1cccnc1`, the growth inhibition in test [1] was 0.8% (inactive); in test [2] it was -46.9% (inactive); in test [3] it was -33% (inactive); in test [4], 14.2% (inactive); in test [5] it was -20.4% (inactive); in test [6], 18.6% (inactive).
On to `COc1ccc(N=C(C)C(C)=Nc2ccc(OC)cc2)cc1`, for which the growth inhibition in test [1] was -3% (inactive); in test [2], 3% (inactive); in test [3], -15.1% (inactive); in test [4], 14.1% (inactive); in test [5], 11.6% (inactive); in test [6], -17.7% (inactive).
Take `Fc1ccc(Nc2nc(Cl)c3[nH]cnc3n2)cc1Cl`: the growth inhibition is 11.5% (inactive) in test [1]; 1.45% (inactive) in test [2]; 27.6% (inactive) in test [3]; 7.6% (inactive) in test [4]; 32.6% (inactive) in test [5]; -28.7% (inactive) in test [6].
`CC1CC2(OC2C)C(=O)OC2CCN(C)C/C=C(/COC(=O)C1(C)O)C2=O` (centres undefined): the growth inhibition in test [1] was 2.3% (inactive); in test [2] it was 7.05% (inactive); in test [3] it was 20.9% (inactive); in test [4], 4.85% (inactive); in test [5], -10.8% (inactive); in test [6], -52% (inactive).
Take `CC1(C)C2CCC1(CS(=O)(=O)O)C(=O)C2` (centres undefined): the growth inhibition in test [1] is -14% (inactive); in test [2] it was -6.6% (inactive); in test [3] it was -12.4% (inactive); in test [4], -58.4% (inactive); in test [5], -4.65% (inactive); in test [6], -1.2% (inactive).
For `O=c1c2ccccc2nc(-c2ccccc2)n1/N=C/c1ccccc1[N+](=O)[O-]`, the growth inhibition is 18.2% (inactive) in test [1]; 1% (inactive) in test [2]; 26.8% (inactive) in test [3]; 8.35% (inactive) in test [4]; 18.4% (inactive) in test [5]; -56.2% (inactive) in test [6].
`N#CC(=S)Nc1ccc(F)cc1`: the growth inhibition is 20.2% (inactive) in test [1]; 26.1% (inactive) in test [2]; 30.7% (inactive) in test [3]; -17.8% (inactive) in test [4]; 10.9% (inactive) in test [5]; -5.8% (inactive) in test [6].
With `N#Cc1n[nH]n(-c2ccccc2)c1=O`, the growth inhibition in test [1] is -26.3% (inactive); in test [2] it was -10.8% (inactive); in test [3], 17.3% (inactive); in test [4], -11.7% (inactive); in test [5] it was -21% (inactive); in test [6] it was -13.7% (inactive).
For `COc1cc2c(cc1-c1coc3cc(O)ccc3c1=O)OCO2`, the growth inhibition in test [1] is -12.6% (inactive); in test [2], -24.3% (inactive); in test [3], -15.6% (inactive); in test [4], 11.2% (inactive); in test [5] it was -14.3% (inactive); in test [6], -42.6% (inactive).
Regarding `COC(=O)C(=O)C(C(=O)C(=O)Nc1ccc(Cl)c(Cl)c1)c1nc2ccc(C(=O)c3ccccc3)cc2[nH]c1=O` (centres undefined), the growth inhibition is 6.8% (inactive) in test [1]; -9.65% (inactive) in test [2]; -15.1% (inactive) in test [3]; 5.95% (inactive) in test [4]; -3.05% (inactive) in test [5]; 4.95% (inactive) in test [6].
In the case of `Clc1ccc(C2NN=C3c4ccccc4OCC32)cc1` (centres undefined), the growth inhibition in test [1] was -7.85% (inactive); in test [2], -24.1% (inactive); in test [3], -3% (inactive); in test [4], 7.85% (inactive); in test [5], 1.3% (inactive); in test [6], 17.2% (inactive).
As to `O=C(CCc1ccc(O)c(O)c1)c1ccc(O)c(O)c1O`, the growth inhibition in test [1] was 2.05% (inactive); in test [2], -19.9% (inactive); in test [3], 9.1% (inactive); in test [4] it was 2.6% (inactive); in test [5], -17.1% (inactive); in test [6], -33.9% (inactive).
For `CCC(=O)C(CC)c1cccc(OC)c1` (centres undefined), the growth inhibition in test [1] was 16.6% (inactive); in test [2] it was -3.8% (inactive); in test [3], 12.2% (inactive); in test [4], 25.3% (inactive); in test [5], 9.55% (inactive); in test [6] it was 21.4% (inactive).
With `COc1cc2c(c3c1c(=O)c1ccccc1n3C)C=C([N+](=O)[O-])C(C)(C)O2`, the growth inhibition in test [1] is 1.4% (inactive); in test [2] it was -32.8% (inactive); in test [3], 16.6% (inactive); in test [4], 6.95% (inactive); in test [5], -39.5% (inactive); in test [6], -25.3% (inactive).
In the case of `COC(=O)C1=CO[C@@H](OC2OC(CO)C(O)C(O)C2O)[C@H]2[C@@H](C)[C@@H](O)[C@@H](O)[C@@H]12` (some centres undefined), the growth inhibition is -5.15% (inactive) in test [1]; -10.1% (inactive) in test [2]; -0.75% (inactive) in test [3]; 2.4% (inactive) in test [4]; -5.9% (inactive) in test [5]; -57.7% (inactive) in test [6].
